The entries come from a sample that favours hits as a whole.
AMPAR-TARP mod – GluA2-stargazin AMPA receptor complex modulation; O88602+P19491; HEK293 GluA2+stargazin, membrane potential dye (FDSS), glutamate EC50; hits were called plate by plate, in both directions; calls only at 30 µM; hit rate 3.5% among 40,000; AID 1259245;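 active means any of four per-well response measures lying three or more SD from its plate-wide compound average, in either direction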
GIRK2 activator – GIRK2 channel activators by thallium flux | AID 1259324 | HEK293 GIRK2/NPY4 cells, thallium flux fluorescence | 34,000 tested, under 10 active | activation (% efficacy), % for hits at 37.5 µM | P48051;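 active means primary screen hit, no activity in plain HEK293 cells, and in GIRK2-only cells above 5% efficacy rising with concentration; inactive means the rest, including fluorescent compounds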;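 further: efficacy is normalized control-subtracted fluorescence 15 s after thallium addition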
Target sequence (P48051 whole entry, looked up): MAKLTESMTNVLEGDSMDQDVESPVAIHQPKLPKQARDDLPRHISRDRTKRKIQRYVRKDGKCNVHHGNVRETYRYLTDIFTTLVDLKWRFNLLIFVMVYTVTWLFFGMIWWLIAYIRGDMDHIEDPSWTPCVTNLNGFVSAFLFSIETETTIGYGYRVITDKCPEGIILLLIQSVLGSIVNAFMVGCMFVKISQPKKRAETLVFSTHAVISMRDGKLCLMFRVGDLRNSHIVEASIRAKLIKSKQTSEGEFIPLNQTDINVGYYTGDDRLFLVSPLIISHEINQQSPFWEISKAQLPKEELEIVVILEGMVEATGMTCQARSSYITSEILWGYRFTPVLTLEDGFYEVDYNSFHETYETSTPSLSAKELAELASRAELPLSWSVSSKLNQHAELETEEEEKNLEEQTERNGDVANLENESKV
An asterisk follows results filed as active; i = inactive; x = not tested or not shown; + = active, no number.

SMILES	AMPAR-TARP mod	GIRK2 activator
CN(C)C(CNC(=O)c1ccccc1Cl)c1cccc2ccccc12 (stereo not drawn)	i	x
Cc1ccc2c(CC(=O)N3CCN(c4ccccc4Cl)CC3)cc(=O)oc2c1	i	i
Cc1nnc2ccc(N3CCN(S(=O)(=O)c4ccccc4C(F)(F)F)CC3)nn12	i	i
O=C(CSCc1ccccc1)N1CCN(Cc2nnnn2-c2ccc(F)c(F)c2)CC1	+	i
CCC(=O)Nn1cnc2c(cnn2C(C)(C)C)c1=O	i	x
CC(=O)Cn1c(=O)c2c(nc3n2CCCN3c2cc(C)cc(C)c2)n(C)c1=O	i	x
CCC(C)NC(=O)Cn1cnc2c(sc3nc(C)cc(C)c32)c1=O (stereo not drawn)	+	i
CCN(C(=O)Cn1cc(-c2ccc(C)cc2)c(N2CCOCC2)n1)c1cccc(C)c1	x	i
CCc1ccc(NC(=O)C(=O)Nc2ccc([N+](=O)[O-])cc2)cc1	i	x
O=C(CCCS(=O)(=O)c1ccccc1)Nc1nc(-c2cc([N+](=O)[O-])cs2)cs1	+	i
COc1ccc(NS(=O)(=O)c2c(C)cc(C)c(N(C)S(C)(=O)=O)c2C)cc1	+	i
COc1ccc(N2CCN(C(=O)CCCCn3c(=O)[nH]c4cc(OC)c(OC)cc4c3=O)CC2)cc1	i	x
CC(C)COc1ccc(S(=O)(=O)NCCCN2CCOC(c3ccccc3)C2)cc1 (stereo not drawn)	x	i
CCOc1ccccc1NC(=O)Cn1cc(-c2ccccc2)c2ncn(CCOC)c(=O)c21	i	i
O=C(Nc1ccc(C(F)(F)F)cc1)N1CCCSCC1CN1CCOCC1 (stereo not drawn)	x	i
COc1cccc(NC(=O)Nc2c3ccccc3nc(=O)n2CC(C)C)c1OC	i	x
Cc1ccc(S(=O)(=O)c2c(C)nn(C(C)(C)C)c2OC(=O)c2ccccc2C)cc1	i	x
CCC(=O)N1CCN(c2ncnc3c2nnn3-c2cccc(OC)c2)CC1	i	x
O=C(CCCn1nc(-c2ccccc2)ccc1=O)Nc1ccc2c(c1)OCCO2	x	i
O=C(Nc1cccc(-c2cnc3n2CCC3)c1)c1cc(-c2ccco2)on1	+	i
O=C1c2ccccc2C(=O)N1CCS(=O)(=O)N1CCN(c2ccccc2)CC1	i	i
O=C(Nc1nnc2n1CCS2)C1(c2ccc(Cl)cc2)CCCC1	i	i
O=C(Nc1nnc(-c2ccc(Br)s2)o1)c1cc(Cl)ccc1Cl	+	i
COc1cc(C)c(S(=O)(=O)N2CCN(C)CC2)cc1C(C)C	x	i
O=S(=O)(NCCNc1ccc(Nc2ccccn2)nn1)c1ccc(F)cc1	i	i
SMILES	AMPAR-TARP mod	GIRK2 activator
CC(=O)N1CCN(c2oc(-c3ccccc3C)nc2S(=O)(=O)c2ccc(C)cc2)CC1	+	i
Cc1ccc(C(CNC(=O)c2cccs2)N2CCOCC2)cc1 (stereo not drawn)	i	i
CCOC(=O)CCC(=O)Nc1cccc(-c2cnc3n2CCC3)c1	+	i
CC(C)CCNC(=O)CCCCn1c(=O)c2ccccc2n(CC(=O)NCc2ccccc2)c1=O	+	x
COc1ncccc1C(=O)Nc1onc2c1CSC2	+	i
CCOc1ccc2ccccc2c1C(=O)NCC(c1ccc(OC)cc1)N1CCOCC1 (stereo not drawn)	+	x
COC1CCN(C(=O)Cc2c[nH]c3ccccc23)CC1	i	x
COc1ccccc1N1CCN(C(CNS(=O)(=O)c2ccc(C)cc2)c2cccnc2)CC1 (stereo not drawn)	i	x
O=C(CN1CCN(CC(=O)Nc2cccc(F)c2)CC1)Nc1ccc(Cl)cc1	+	x
Cc1[nH]c(=O)nc(SCC(=O)NC2CCCC2)c1C#N	i	i
O=C(Nc1ccc(F)c(F)c1)c1ccc(S(=O)(=O)NCc2cccnc2)o1	i	i
CCOc1ccccc1NC(=O)c1ccc(=O)n(Cc2ccccc2Cl)c1	+	i
CCc1ccc(S(=O)(=O)Nc2ccc3c(c2)N(C(=O)C2CCCC2)CC3)s1	i	i
O=C(NCC(c1cccs1)N1CCOCC1)c1c(F)cccc1Cl (stereo not drawn)	i	i
COc1ccc(S(=O)(=O)N2CCN(c3ccc(Nc4ccncc4)nn3)CC2)cc1	+	i
COCC(C)(O)CNC(=O)COc1ccc(Cl)cc1 (stereo not drawn)	i	i
COc1ccc2nc(N(CCN3CCOCC3)C(=O)c3nc4ccccc4s3)sc2c1	i	i
COc1cc([N+](=O)[O-])cc2sc(NC(=O)c3ccno3)nc12	+	i
O=c1nc(SCc2ccc(Br)cc2)c2c(n1CC1CCCO1)CCCC2 (stereo not drawn)	+	i
COc1ccc(-c2nnc3ccc(OCCNC(=O)Nc4cccs4)nn23)cc1OC	+	i
CC(C)(C)C(=O)N1CCc2ccc(NS(=O)(=O)Cc3ccc(F)cc3)cc21	i	i
O=C(Nc1cccnc1)c1ccc(S(=O)(=O)NC2CCCC2)cc1	i	i
Cc1c(Cl)cccc1S(=O)(=O)NCC1CCN(C(=O)Nc2ccc(F)cc2)CC1	x	i
COCCn1nc(-c2ccc3c(c2)OCO3)ccc1=O	+	i
O=C(CC(c1ccccc1)c1ccccc1)N1CCN(c2ncnc3c2nnn3-c2ccccc2)CC1	+	x
SMILES	AMPAR-TARP mod	GIRK2 activator
COc1ccc(-c2ccc3c(N)c(-c4ccc(C#N)cc4)sc3n2)cc1	+	i
CC1(C(=O)Nc2ccc(S(N)(=O)=O)cc2)Cc2ccc(Cl)cc2C(=O)O1 (stereo not drawn)	i	i
O=C(Nc1ccc(N2CCN(Cc3ccccc3)CC2)cc1)c1cccc(Cl)c1Cl	i	x
COc1cc2cc(CNc3ccccc3)c(=O)n(CC(=O)Nc3ccc4c(c3)OCO4)c2cc1OC	+	x
O=C(CSc1nc(=O)n(CC2CCCO2)c2c1CCCC2)NCc1ccc(F)cc1 (stereo not drawn)	i	i
c1ccn2cc(CSc3cc(N4CCOCC4)ncn3)nc2c1	+	i
O=C(Cc1csc(NC(=O)c2ccc[nH]c2=O)n1)NCc1ccco1	i	i
COc1cccc(C(CNC(=O)Cc2cccc3ccccc23)N2CCOCC2)c1 (stereo not drawn)	i	x
CCN(C(=O)C1CCN(c2ccc(-c3ccccc3OC)nn2)CC1)C1CCCCC1	+	i
CCc1ccc(Oc2cc(N3CCC(C(=O)NCc4ccc(F)c(Cl)c4)CC3)ncn2)cc1	+	i
C=CCSc1ccnc2c1c(=O)n(C)c(=O)n2C	+	x
C=CCN1CC(c2nc3ccccc3n2Cc2ccc(C(C)C)cc2)CC1=O (stereo not drawn)	i	x
O=S(=O)(NCCOc1ccc(-c2ccc(F)cc2)nn1)c1ccc(Cl)cc1	i	i
O=S(=O)(NCCNc1ccc(Nc2ccncc2)nn1)c1ccccc1C(F)(F)F	i	i
CC(C)c1nnc(C2CCN(C(=O)c3cncc(Br)c3)CC2)o1	i	i
CSc1ncccc1C(=O)N1CCC(CNC(=O)c2cc(Cl)cc(Cl)c2)CC1	i	i
CCOc1cc(C(=O)Nc2nnc(-c3cc(C)n(C)n3)o2)cc(OCC)c1OCC	+	i
Cn1cc(/C=C2\SC(=O)N(CCC(=O)O)C2=O)c2ccccc21	i	x
O=C(c1cc2n(n1)CCCO2)N1CCn2c1nc1ccccc12	x	i
COCCn1c(N)c(-c2nc3ccccc3n2C)c2nc3ccccc3nc21	+	i
COc1ccccc1NC(=O)C(=O)NCCC1CCCCN1S(=O)(=O)c1ccc(F)cc1 (stereo not drawn)	i	x
Cn1c(=O)c2cc(C(=O)Nc3cccc(S(N)(=O)=O)c3)sc2n(C)c1=O	+	i
